The full list was thinned out, with hits kept by preference.
DUX4 inh = inhibitors of DUX4-driven ZSCAN4 reporter expression, primary screen, 293T cells, Gaussia and Italica luciferase; 293T-iDUX4 ZSCAN4-Gaussia luciferase reporter, 24 h; stronger effect = lower value; activity change, negative = inhibition, % (concentration not given with the values); 37,000 tested, 0.8% active; AID 1224904, 2016;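 active means mean inhibition of at least 10% in the main channel, exceeding the control channel by a set limit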;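 further: 0% = median of neutral control wells and -100% = median of positive control wells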
The depositor's hits bear a star; ! = not active in a repeat.

SMILES	DUX4 inh
Cc1ccccc1-c1ccc([C@H]2[C@H]3CN(C(=O)Nc4cccc(F)c4)CCCCN3[C@H]2CO)cc1	-5
CN1CCN(C(=O)C[C@H]2CC[C@@H]3[C@H](COC[C@@H](O)CN3C(=O)C3CCCC3)O2)CC1	0
Cc1cccc(-c2ccc(C3[C@@H]4CNC[C@H]3N4)cc2)c1 (some centres undefined)	-3
O=C(C[C@H]1C[C@H]2c3cc(NC(=O)C4CCOCC4)ccc3O[C@H]2[C@H](CO)O1)NCCN1CCCCC1	-1
O=C(c1ccc2c(c1)OCO2)N1CC[C@@H]2[C@H](CO)Nc3ccc(-c4ccccc4)cc3[C@@H]21	5
OC[C@@H]1[C@H](c2ccc(-c3cccc(F)c3)cc2)[C@H]2CN(CCC(F)(F)F)CCCCN12	-47*
COC(=O)C[C@H]1C[C@H]2c3cc(NS(C)(=O)=O)ccc3O[C@H]2[C@H](CO)O1	2
CCCNC(=O)C[C@H]1CC[C@H]2[C@@H](COc3ccc(NC(=O)Nc4ccccc4F)cc3C(=O)N2C)O1	-4
COc1ccc(C#Cc2ccc([C@H]3[C@H]4CN(Cc5ccccc5F)CCCCN4[C@H]3CO)cc2)cc1	-21*
CO[C@H]1CN(C)C(=O)c2ccc(NC(=O)Nc3ccccc3)cc2OC[C@@H](C)N(C(=O)CC2CC2)C[C@H]1C	-5
O=C(c1ccccc1F)N1CC[C@@H]2[C@H](CO)Nc3ccc(C#Cc4ccc(F)cc4)cc3[C@@H]21	-33*
COc1ccc(CN2CC3(CCN(C(C)=O)CC3)c3c(n(C)c4cc(OC)ccc34)[C@H]2CO)cc1	6
CC=Cc1ccc2n(c1=O)C[C@@H]1[C@@H](CO)[C@H](C(=O)N3CCc4ccccc4C3)N(C(=O)C3CC3)[C@H]21 (mixture of isomers)	4
CN1CCN(C(=O)C[C@@H]2CC[C@H]3[C@@H](COC[C@@H](O)CN3C(=O)Nc3ccc4c(c3)OCO4)O2)CC1	3
COc1cccc(S(=O)(=O)N2CCCCN3[C@H](CO)[C@@H](c4ccc(-c5cccnc5)cc4)[C@H]3C2)c1	-8
COc1ccc2c3c(n(C)c2c1)[C@@H](CO)NCC31CCN(S(=O)(=O)c2ccccc2)CC1	4
CN(C)C(=O)c1ccc(-c2ccc(C3[C@@H]4CN(S(=O)(=O)Cc5ccccc5)C[C@H]3N4)cc2)cc1 (some centres undefined)	5
C[C@@H]1CN([C@@H](C)CO)C(=O)CCCn2nncc2CO[C@H]1CN(C)Cc1ccc(C(=O)Nc2ccccc2N)cc1	-25*
C[C@@H]1CN([C@@H](C)CO)C(=O)c2c(c3ccccc3n2C)-c2ccccc2CO[C@H]1CN(C)Cc1ccncc1	-6
COc1ccccc1CN(C)C[C@H]1OCc2ccccc2-c2c(n(C)c3ccccc23)C(=O)N([C@@H](C)CO)C[C@H]1C	1
O=C(c1ccc(F)cc1)N1CC[C@@H]2[C@H](CO)Nc3ccc(C#Cc4ccccc4F)cc3[C@@H]21	-30*
N#Cc1cccc(-c2ccc(C3[C@@H]4CN(C(=O)C5CCOCC5)C[C@H]3N4)cc2)c1 (some centres undefined)	1
Cc1cccc(S(=O)(=O)N2CCCCN3[C@H](CO)[C@@H](c4ccc(C#C[C@@H](C)O)cc4)[C@H]3C2)c1	12
C[C@@H]1CN([C@H](C)CO)C(=O)c2c(c3ccccc3n2C)-c2ccccc2CO[C@@H]1CN(C)Cc1ccc(Cl)c(Cl)c1	-19*
COCC#Cc1ccc([C@@H]2[C@H]3CN(Cc4ccccc4F)CCCCN3[C@H]2CO)cc1	1
SMILES	DUX4 inh
COc1ccc2c3c([nH]c2c1)[C@H](CO)N(C(=O)c1ccc(F)cc1)CC31CN(C(=O)NC(C)C)C1	15
O=S(=O)(c1ccc(F)cc1)N1CCCCN2[C@H](CO)[C@@H](c3ccc(C#CC4CC4)cc3)[C@@H]2C1	-9
O=C(c1ccncc1)N1CC2(C1)[C@H](c1ccccc1)[C@H](CO)N2CC1CC1	12
CN1C(=O)c2cc(NC(=O)C3CCCC3)ccc2OC[C@H]2O[C@@H](CC(=O)NCC(F)(F)F)CC[C@H]21	1
O=C(C1CCCCC1)N1CC2(C1)[C@H](c1ccccc1)[C@@H](CO)N2Cc1ccc(Cl)cc1	-51*
COc1ccc2c3c(n(C)c2c1)[C@H](CO)N(CC1CC1)CC31CN(C(=O)Nc2ccc(F)cc2F)C1	-5
COc1cccc(-c2ccc(C3[C@H]4CNC[C@@H]3N4Cc3ccccc3F)cc2)c1 (some centres undefined)	7
Cc1ccccc1-c1ccc(C2[C@@H]3CN(C(=O)c4cnccn4)C[C@H]2N3)cc1 (some centres undefined)	4
C/C=C/c1ccc2c(c1)[C@H]1[C@H](CCN1C(=O)Cc1cccnc1)[C@H](CO)N2C	13
CCC(=O)N1CC2(C1)[C@H](c1ccccc1)[C@@H](CO)N2Cc1cccc(Cl)c1	-7
COc1ccccc1NC(=O)N1C[C@@H]2[C@H](c3ccccc31)[C@@H](CO)N2CC1CCCC1	3
COC(=O)[C@H]1[C@H](CO)[C@H]2Cn3c(ccc(C4=CCCC4)c3=O)[C@H]2N1C(=O)C1CC1	-2
C/C=C/c1ccc(C2[C@@H]3CN(C(=O)Cc4ccncc4)C[C@H]2N3)cc1 (some centres undefined)	7
O=C(C[C@H]1CC[C@@H]2[C@H](COC[C@@H](O)CN2CC2CCCCC2)O1)NCc1ccc(Cl)cc1	-5
CC=Cc1ccc2n(c1=O)C[C@H]1[C@H](CO)[C@@H](C(=O)N3CCc4ccccc4C3)N[C@@H]21 (mixture of isomers)	3
O=C(C1CC1)N1CCCCN2[C@@H](CO)[C@H](c3ccc(-c4cccc(F)c4)cc3)[C@@H]2C1	0
Cc1ccccc1S(=O)(=O)Nc1ccc2c(c1)C(=O)N(C)[C@H]1CC[C@H](CC(=O)O)O[C@@H]1CO2	-2
COc1ccc(CN2CC3(CCN(C(=O)c4ccccc4)CC3)c3c([nH]c4cc(OC)ccc34)[C@@H]2CO)cc1	-2
Cc1noc(C)c1S(=O)(=O)N(C)C[C@@H]1OCCCC[C@@H](C)Oc2ccc(NC(=O)Nc3cccc4ccccc34)cc2C(=O)N([C@H](C)CO)C[C@H]1C	1
O=C(NC1CCCCC1)N1CC2(C1)[C@H](c1ccccc1)[C@H](CO)N2CC1CCCC1	-26*
COc1ccc(NC(=O)N2CCCCN3[C@@H](CO)[C@H](c4ccc(C#CCC(C)C)cc4)[C@@H]3C2)cc1	-1
CC(=O)N1[C@@H]2c3ccc(C4=CCCCC4)c(=O)n3C[C@@H]2[C@@H](CO)[C@@H]1C(=O)N1CCCCC1	4
Cc1ccccc1-c1ccc(C2[C@H]3CNC[C@@H]2N3Cc2ccccn2)cc1 (some centres undefined)	18
COCC(=O)Nc1ccc2c(c1)[C@H]1C[C@H](CC(=O)N3CCc4ccccc4C3)O[C@@H](CO)[C@H]1O2	-4
O=C(Nc1ccc(F)cc1)N1CCCCN2[C@H](C1)[C@H](c1ccc(-c3cccc(F)c3)cc1)[C@@H]2CO	9
O=C(c1ccc(F)cc1)N1CC[C@@H]2[C@H](CO)Nc3ccc(C#Cc4ccc(F)cc4)cc3[C@@H]21	-20*
C[C@@H]1CN([C@@H](C)CO)C(=O)c2ccccc2-c2ccccc2CO[C@@H]1CN(C)Cc1cccc(C(F)(F)F)c1	-63*
COc1ccc2c3c(n(C)c2c1)[C@H](CO)N(C(=O)Nc1ccccc1F)CC31CN(C(C)=O)C1	11
CCCC(=O)N1CC2(C1)CN(Cc1ccc(Cl)cc1)[C@@H](CO)c1[nH]c3cc(OC)ccc3c12	-85*
